The text below walks through data of PubChem BioAssay (NCATS).

Inconclusive results are not listed. Values without a mark were called inactive. Active and inactive are the calls of the source. Calls follow the shape of the dose curve; as a rule, active = well fitted inhibition curve with a large enough effect; inconclusive = small, poorly fitted or top-dose-only effect; inactive = no such curve, though single readings can be large or run the other way. *1 amine or outer side, *2 acyl side, *3 side chain or, on linkers, in order; H or OH if unused. Where a SMILES comes first, the peptide text is derived from it. Bridges are numbered along the chain shown (N, C = ends). Roman numbers before positions name the chains, in order. [ ]: non-standard residue; d: D form. ξ: configuration not given here. Actinocin(9to1) = Cc1c2oc3c(C)ccc(C(=O)[*:1])c3nc-2c(C(=O)[*:2])c(N)c1=O; ξNMeV = CNC(C(=O)O)C(C)C; ξV = CC(C)C(N)C(=O)O; Sar = CNCC(=O)O
% is scaled to controls: 0 for no effect and ±100 for the full control effect; potency is read from the fitted curve at half-maximal effect.

The assay in a line: Tertiary RLuc qRT-PCR qHTS assay for Zika virus inhibitors (AID 1347169). Also: nearly all actives have a fitted effect of over 55% in size. As to activity change, negative = inhibition: top concentration of the series differs between compounds. The settings on record: infected Vero cells, reporter luminescence, 48-72 h; series mostly up to 45.9 µM; activity change, negative = inhibition: at the top concentration. The source says:
Avindra Nath, Ph.D., National Institute of Neurological Disorders and Stroke (NINDS), Bethesda, MD
Radhakrishnan Padmanabhan, Ph.D., Georgetown University (GU), Washington D.C.
Zika Virus causes congenital defects, including microcephaly and is associated with Guillain-Barre syndrome, eningoencephalitis and myelitis in infected adult. […] Using a target-based approach, we hope to establish a screening paradigm to uncover novel, cell-active NS2B-NS3 protease (Zika Virus) specific inhibitors from NCATS' collection of small molecules using qHTS.
Four assay panel was created to identify potential Zika Virus inhibitors. Namely, (1) GU unlinked NS2B-NS3 AMC tagged protease qHTS, (2) GU unlinked NS2B-NS3 Rhodamine tagged protease qHTS, (3) NINDS linked NS2B-NS3 AMC tagged protease qHTS, (4) NINDS linked NS2B-NS3 Rhodamine tagged protease qHTS. Identified inhibitors were re-acquired and tested against secondary confirmatory, orthogonal, and counterscreens to exclude nonspecific inhibition.
Early Translation Branch (ETB)
National Center for Advancing Translational Sciences (NCATS), Rockville, MD
National Institute of Health (NIH), Bethesda, Maryland
1536-well recombinant virus ZIKV-RLuc (Cambodian) Assay:
For a follow-up assay, we adapted a high throughput orthogonal assay in 1536-well plate format to use the recombinant virus ZIKV-RLuc, in Vero cells. Briefly, three microL of Vero cells derived from a green monkey cell line, were dispensed Multidrop Dispenser into a solid bottom white 1,536-well plate at a concentration of 1,000 cells per well. The plate was incubated overnight in a CO2 incubator at 37 degrees C. Compounds were delivered as a 23 nL DMSO solution by Kalypsys pintool transfer. Following compound transfer, 2 microL of ZIKV-RLuc was added at an MOI of 1-2 and incubated in a CO2 incubator for 48-72 hrs at 37 degrees C. After sufficient incubation of infected cells in test plates, live cell Renilla luciferase substrate (Promega) was added. The luminescence signal was measured after 1-1.5 hrs exposure to substrate in ViewLux reader.
With `NCc1ccc(OCCCc2sc(-c3ccc4c(c3)/C(=N/Nc3nc5ccccc5s3)CCC4)nc2C(=O)O)cc1`, the “activity change, negative = inhibition” value was 17.1%.
The same measure, in the same setting: as for `Cc1nn(C)c(COc2ccc(N3CCN(S(=O)(=O)N(C)C)CC3)cc2)c1-c1cccc2c(CCCOc3cccc4ccccc34)c(C(=O)O)n(CCN3CCOCC3)c12`, the figure is -29.9%; as for `O=C(O)c1cc(O)c2cccc(O)c2c1O[C@@H]1O[C@H](CO)[C@@H](O)[C@H](O)[C@H]1O`, -31.4% [at 26.6 µM]; as for `CC1C/C=C/C=C\CCCCC(O)C/C=C/C(=O)O1` (stereo unspecified), -19.8%.
On the same count and under the same terms, in the case of `O=C(/C=C/c1c(C(=O)O)[nH]c2cc(Cl)cc(Cl)c12)Nc1ccccc1` it was -19%.
On to `CCOc1ccc(-c2ccc(Cn3c(CC(C)(C)C(=O)O)c(SC(C)(C)C)c4cc(OCc5ccc(C)cn5)ccc43)cc2)cn1`, for which the Potency was 5.23 µM (active).
The same measure, in the same setting: as for `O=S(=O)(O)c1ccc2c(N=Nc3ccc(S(=O)(=O)O)c4ccccc34)c(O)c(S(=O)(=O)O)cc2c1`, the entry is “inactive”.
`CC12CCC3C(C)(C)C(O)CCC3(C)C1Cc1c(oc(C(=O)O)cc1=O)O2` (stereo unspecified): the “activity change, negative = inhibition” value was -34.6% [at 26.6 µM].
Same read-out and setting: in the case of `CC(C)C1=CCC(C)(O)C(OC2OC(CO)C(O)C(O)C2O)C1` (stereo unspecified) it was 8.28% [at 26.6 µM]; in that of `CCCCS(=O)(=O)Nc1ncnc(OCCOc2ncc(Br)cn2)c1-c1ccc(Br)cc1`, -38.2%; in that of `CC(C)(O)C1CC=C(C(=O)OCC2OC(Oc3c(O)cc(C(=O)O)cc3O)C(O)C(O)C2O)CC1` (stereo unspecified), -57.9% [at 26.6 µM].
The same measure, in the same setting: in the case of `CC(=O)c1c(C)cc(O)cc1O[C@@H]1O[C@H](CO)[C@@H](O)[C@H](O)[C@H]1O` it was 29.1% [at 26.6 µM].
On the same count and under the same terms, in the case of `CC(C)(O)/C=C1/C(=O)C(C)(C)C(=O)C(C)(C)C1(O)O[C@@H]1O[C@H](COC(=O)c2cc(O)c(O)c(O)c2)[C@@H](O)[C@H](O)[C@H]1O` (stereo partly specified) it was -26.7% [at 14.8 µM].
`O=S(=O)(O)c1cc(O)c2c(N=Nc3ccc(Nc4ccccc4)c4c(S(=O)(=O)O)cccc34)cc(S(=O)(=O)O)cc2c1`: the activity change, negative = inhibition was -4.11% [at 1.74 µM].
In the case of `Cc1c2oc3c(C)ccc(C(=O)N[C@@H]4C(=O)NC(C(C)C)C(=O)N5CCC[C@H]5C(=O)N(C)CC(=O)N(C)C(C(C)C)C(=O)O[C@@H]4C)c3nc-2c(C(=O)N[C@@H]2C(=O)NC(C(C)C)C(=O)N3CCC[C@H]3C(=O)N(C)CC(=O)N(C)C(C(C)C)C(=O)O[C@@H]2C)c(N)c1=O` (stereo partly specified) (I: T[ξV]P[Sar][ξNMeV] / II: T[ξV]P[Sar][ξNMeV]; ester I:1-I:C, II:1-II:C; linker I:N-II:N via Actinocin(9to1)), the Potency was 0.208 µM (active).
Take `C=C1CC23CCC4[C@@](C)(CCC[C@@]4(C)C(=O)O)C2CCC1C3` (stereo partly specified): the “activity change, negative = inhibition” value is 50.9%.
Turning to `CC(C)C(=O)c1cn(CC(=O)COc2ccc(Oc3ccccc3)cc2)c2ccc(C(=O)O)cc12`, the Potency was 18.6 µM (active).
With `CC1(C)CC[C@]2(C(=O)O[C@@H]3O[C@H](CO)[C@@H](O)[C@H](O)[C@H]3O)CC[C@]3(C)C(=CCC4[C@@]5(C)C[C@@H](O)[C@H](O)[C@@](C)(CO)C5CC[C@]43C)C2C1` (stereo partly specified), the “activity change, negative = inhibition” value is 5.17% [at 14.8 µM].
Same read-out and setting: in the case of `OC[C@H]1O[C@@H](Oc2ccc(O)c3cccc(O)c23)[C@H](O)[C@@H](O)[C@@H]1O` it was -0.861% [at 26.6 µM].
For `COc1cccc(-n2nc(C(=O)O)cc2-c2ccc(C3CCCCC3)c(Cl)c2)c1`, the Potency is 18.6 µM (active).
Turning to `CC(C)c1cc2c(c(O)c1O[C@@H]1O[C@H](CO)[C@@H](O)[C@H](O)[C@H]1O)CC1(O)CCC(O)C(C)(C)C1CC2` (stereo partly specified), the “activity change, negative = inhibition” value is -20.6% [at 26.6 µM].
